Sm TGR inh: blocks Schistosoma mansoni thioredoxin glutathione reductase. AID 485364. purified TGR, DTNB reduction, TNB absorbance 405 nm. Potency, µM (series often up to 114 µM), inactives show at the top dose activity change, negative = inhibition, hits mostly inhibitors. 3% of 360,000 active; also: nearly all actives have a fitted effect of over 60% in size
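First, TGR (20 nM dispensed) and NADPH were mixed with compound. Second, a 15 min room-temperature incubation followed. Third, further NADPH and then DTNB were added to start the reaction. Finally, TNB absorbance was monitored kinetically.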
AMA1-RON2 inh: disrupts binding of P. falciparum AMA1 to RON2 | AlphaScreen AMA1-biotinylated RON2 peptide binding | Potency, µM (titrated, usually from 58.2 µM), inactives show at the highest dose activity change, negative = inhibition, actives largely listed as inhibitors | 0.2% of 360,000 active | AID 720542;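 also: 0% = vehicle wells and -100% = peptide control; nearly all actives have a fitted effect of over 45% in size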
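AMA1 (3D7) with his tag at 25 nM final met compounds first, then biotinylated RON2 peptide at 25 nM; detection used donor plus acceptor beads, 10 µg/mL apiece, read by AlphaScreen after 30 min at room temperature.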
Tb PYK inh: T. brucei pyruvate kinase inhibition. Q57TT1. TbPYK enzyme, Kinase-Glo Plus ATP luminescence, 45 min. Potency, µM (series often up to 76.8 µM), for inactives: at the highest dose activity, negative = inhibition, hits mostly inhibitors. 0.12% of 410,000 active. AID 624173; also: nearly all actives have a fitted effect of over 50% in size
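ADP (130 uM final) triggers the TbPYK reaction after compound addition; incubation is 45 min at room temperature. Kinase-Glo Plus is then added and luminescence imaged. Normalized data are fitted to concentration-effect curves.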
RE007 growth inh: less growth of the S. pombe RE007 Vpr strain. 0.21% of 360,000 active. S. pombe RE007 Vpr strain, BacTiter-Glo ATP luminescence, 24 h. AID 651644. Potency, µM (top dose mostly 92.2 µM), without a hit: at the top dose activity change, negative = less growth, most hits filed as inhibitors; active = well fitted falling curve with a large enough effect; inconclusive = small, poorly fitted or top-dose-only effect; inactive = no such curve, though single readings can be large or run the other way; also: nearly all actives have a fitted effect of over 50% in size
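Fission yeast strain RE007, carrying one chromosomally integrated HIV-1 vpr copy, was seeded at OD 0.01 in PMG+AL medium with 23 nL pinned compound. After 24 h at 30 °C and 99% humidity, viability was read by BacTiter-Glo luminescence.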
LmPK inhibitor: LmPK (Leishmania mexicana) enzyme inhibition | Q27686 | purified LmPK, Kinase-Glo ATP luminescence, 1 h | Potency, µM (series often up to 57.5 µM), inactives show at the highest dose activity change, negative = inhibition, actives largely listed as inhibitors | 0.37% of 290,000 active | AID 1721
Target sequence (Q27686 whole entry, looked up): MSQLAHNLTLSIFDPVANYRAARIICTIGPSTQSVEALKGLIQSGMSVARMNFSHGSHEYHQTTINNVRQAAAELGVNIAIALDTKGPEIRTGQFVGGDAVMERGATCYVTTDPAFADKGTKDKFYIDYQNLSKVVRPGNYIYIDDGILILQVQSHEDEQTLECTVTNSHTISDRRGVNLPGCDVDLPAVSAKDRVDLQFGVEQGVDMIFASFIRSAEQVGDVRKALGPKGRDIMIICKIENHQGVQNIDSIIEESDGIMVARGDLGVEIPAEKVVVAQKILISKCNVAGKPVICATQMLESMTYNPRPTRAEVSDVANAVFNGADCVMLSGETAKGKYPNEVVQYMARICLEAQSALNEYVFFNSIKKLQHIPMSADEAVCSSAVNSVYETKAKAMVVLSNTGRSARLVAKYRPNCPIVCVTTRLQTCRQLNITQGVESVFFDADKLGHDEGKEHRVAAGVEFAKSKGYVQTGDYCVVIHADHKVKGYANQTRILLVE
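Purified LmPK (0.1 nM) converted ADP (0.1 mM) to ATP with PEP (0.5 mM) in imidazole buffer pH 7.2 with KCl and MgCl2, 1 h at room temperature. ATP was read by Kinase-Glo luminescence; data normalized to uninhibited and no-enzyme controls.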
Starred values were filed as active, the others as inactive; ? = inconclusive; / = no result given; [ ] = dose if it differs, or a comment. Most compounds without a hit are left out; they make up all but 3.2% or so of the library. Unless noted, calls follow the shape of the dose curve; as a rule, active = well fitted curve in the direction sought with a large enough effect; inconclusive = small, poorly fitted or top-dose-only effect, or another doubt; inactive = no such curve, though single readings can be large; an effect the other way counts as inactive or inconclusive. Unless noted, % is scaled to controls: 0 for no effect and ±100 for the full control effect; potency is read from the fitted curve at half-maximal effect.

SMILES	Sm TGR inh	AMA1-RON2 inh	Tb PYK inh	RE007 growth inh	LmPK inhibitor
O=C1OCc2cc(-n3cccc3)ccc21	-12.8%	4.1%	1.5%	-1.9%	10.3%
CC(=C/c1ccccc1)/C=N/n1c(-c2ccco2)n[nH]c1=S	9.0%	48.2%	/	-15.4%[3.69 µM]	-20.8%
COc1ccc(-n2c(=O)c3ccccc3n(Cc3ccccc3C)c2=O)c(OC)c1	1.5%	/	-4.9%	/	/
O=C1c2ccccc2-c2onc3c(Oc4ccccc4)cc(O)c1c23	44.7µM*	/	/	/	-1.3%
C/C(CC1CC(COCC(C)C)OC1=O)=N\Nc1nc(-c2ccccc2)cs1 (stereo not drawn)	56.2µM*	44.7%	-12.5%	-3.4%	-6.9%
O=[N+]([O-])c1ccc(O)c(C2=NNC(c3ccccc3F)C2)c1 (stereo not drawn)	5.01µM*	64.1%	-6.1%	-17.0%	-6.9%
CC(=O)c1c(C)[nH]c(C(=O)CSc2nnc(-c3cccs3)n2Cc2ccccc2)c1C	-25.7%	-9.9%	-8.0%	-4.8%	8.1%
CC(C)c1cc(Nc2cccc(O)c2)cc(C(C)C)c1O	8.91µM*	/	/	/	-20.0%
O=C(NCc1ccco1)[C@@H]1CCCN1C(=O)c1cccs1	39.8µM*	-3.6%	-8.1%	9.9%	-11.5%
CCCS(=O)(=O)c1c(S(=O)(=O)CCC)c2cc(CC)ccn2c1C(=O)OC	3.2%	?	-4.6%	-9.1%	0.5%
Cn1cc(CN2CCN(Cc3ccccc3)CC2)c(-c2cccc(Cl)c2)n1	31.6µM*	19.9%	8.0%	-19.9%	4.2%
CN(C)c1ccc(CNc2ccc3c(c2)ncn3C)cc1	35.5µM*	26.7µM*	-29.5%	7.1%	0.2%
Oc1ccc(/C=N/N(c2ccccc2)c2ccccc2)cc1O	4.5%	-13.7%	?	14.5%	-12.6%
O=C1/C(=C\c2ccc(O)cc2)SC(=S)N1c1cccnc1	-10.0%	-5.9%	-0.6%	10.9%	5.8%
O=C(CSc1ccc2nnc(-c3ccc(F)cc3)n2n1)NCc1ccco1	44.7µM*	-6.2%	-2.1%	3.2%	-1.0%
Cc1ccccc1NC(=O)CCC(=O)OCC(=O)c1cccc([N+](=O)[O-])c1	/	0.9%	1.7%	2.6%	3.0%
CCc1ccc(Sc2cc(C(=O)NCCCN3CCC(C)CC3)c3ccccc3n2)cc1	2.7%	/	-0.4%	/	/
O=C(CCC1N=C2c3ccccc3N=C(SCc3cccc(F)c3)N2C1=O)NCc1cccs1 (stereo not drawn)	3.9%	/	-0.2%	/	/
CCC(C)(C)n1nnnc1C(c1cc2cc(C)cc(C)c2[nH]c1=O)N1CCN(C(=O)c2ccco2)CC1 (stereo not drawn)	17.8µM*	4.2%	0.0%	13.8%	2.5%
Cc1ccc(SC(=O)COc2ccccc2C)cc1	11.2µM*	68.1%	1.8%	-24.1%	2.5%
CCOC(=O)c1c(-c2ccccc2)oc2ccc(NS(=O)(=O)c3cc(C)c(C)cc3C)cc12	4.2%	/	-1.6%	/	/
CCN(CC)CCCNc1oc(-c2ccc(OC)cc2)nc1C#N	8.1%	/	2.2%	/	/
CCOc1ccc2nc(N3CCCC(C(=O)Nc4cc(Cl)c(OC)cc4OC)C3)sc2c1 (stereo not drawn)	-14.9%	/	1.7%	/	/
CCN(CC)c1ccc(C(=C2C=CC(=[N+](CC)CC)C=C2)c2ccc(N(CC)CC)cc2)cc1	/	2.24µM*	?	?	/
Cc1ccc(-c2nc(CS(=O)(=O)CC(=O)N3CC(C)CC(C)C3)c(C)o2)cc1 (stereo not drawn)	2.24µM*	0.0%	-4.6%	-10.1%	5.2%
SMILES	Sm TGR inh	AMA1-RON2 inh	Tb PYK inh	RE007 growth inh	LmPK inhibitor
Cc1cc(C)c2oc(-c3ccc(C)c(NC(=O)/C=C/c4ccco4)c3)nc2c1	12.6µM*	/	?	/	/
COc1ccc(C(=N/O)/C(=N/O)c2ccc(OC)cc2)cc1	4.6%	-1.9%	0.6%	-7.7%	-0.9%
COc1cc(-c2nnc(SCC(=O)N3CCCc4ccccc43)o2)cc(OC)c1OC	5.6%	/	0.1%	/	/
Fc1ccccc1-c1nc(N2CCN(c3cccc(Cl)c3)CC2)c2ccccc2n1	-9.4%	/	2.6%	/	/
CN(C(=O)CSc1nc2ccc(NC(=O)c3ccco3)cc2s1)c1ccccc1	?	/	0.0%	/	/
Cc1c(NC2(C#N)CCCCC2)c(=O)n(-c2ccccc2)n1C	20µM*	9.8%	0.1%	-3.9%	-0.8%
O=[N+]([O-])c1ccc(N2CCN(Cc3ccccc3)CC2)c2c1no[n+]2[O-]	/	22.4µM*	-11.3%	?	/
Oc1ccc(/C=N/N2CCCCC2)c(O)c1O	35.5µM*	3.9%	?	2.9%	-11.1%
CCCCn1cc(S(=O)(=O)c2ccccc2)c(=O)c2cc(F)c(N3CCN(CCC)CC3)cc21	0.0%	/	8.1%	/	/
CC(=O)c1cccc(OCc2cc(C(=O)N3C[C@@H](C)O[C@@H](C)C3)no2)c1	3.16µM*	1.4%	0.8%	-0.4%	4.7%
CCOC(=O)c1ccc(N2C(=O)c3n[nH]c(C)c3C2c2ccc(O)cc2)cc1 (stereo not drawn)	35.5µM*	-10.8%	4.3%	19.3%	-1.6%
CCCC(c1nnnn1CS(=O)(=O)c1ccc(C)cc1)N1CCN(c2ccccc2)CC1 (stereo not drawn)	0.9%	-4.1%	-1.9%	3.9%	3.9%
COc1ccc(NC(=S)NC(=O)c2ccc(Br)o2)cc1	8.91µM*	54.3%	1.7%	5.3%	-1.2%
O=C1/C(=C\c2ccccc2)CCC/C1=C/c1ccccc1	/	-29.6%	3.4%	-24.4%	/
Cc1ccccc1CNC(=O)C1CCCN(c2nnc(-n3c(C)ccc3C)s2)C1 (stereo not drawn)	?	/	2.9%	/	/
OCC1(Cc2ccccc2)CCN(Cc2ccc(-c3ccco3)cc2)CC1	31.6µM*	-0.1%	-10.4%	-5.8%	5.2%
CCCSc1oc(-c2ccco2)nc1S(=O)(=O)c1ccc(Br)cc1	-35.9%	/	-2.4%	/	/
Cc1cccc(NC(=O)C2CCCN(c3nnc(-n4c(C)ccc4C)s3)C2)c1C (stereo not drawn)	-32.1%	/	-3.5%	/	/
CC(C)c1ccc(C2NC(=O)NC3=C2CCc2ccccc23)cc1 (stereo not drawn)	?	12.5%	2.3%	15.7%	-2.4%
CC1CCN(S(=O)(=O)c2ccc3c(c2)CCN3C(=O)Nc2ccccc2Br)CC1	15.9%	/	-0.6%	/	/
O=C(CC(Nc1ccccc1)C(=O)O)c1ccccc1 (stereo not drawn)	2.24µM*	11.2%	-23.6%	2.7%	?
COc1ccc(/C=N/N=C2/CC(C)(C)Cc3n[nH]c(=O)cc32)cc1	12.6µM*	-12.7%	-1.5%	-2.6%	4.6%
COc1cc(OC)cc(N2C(=O)N(Cc3ccc(C(C)(C)C)cc3)c3ccccc3S2(=O)=O)c1	12.8%	/	2.6%	/	/
